# Bioassay records from PubChem BioAssay.
# CHO-K1 Ca antag = counter-screen for M1 antagonists: effect in parental CHO-K1 cells; ATP-induced calcium, Fluo-8 fluorescence; inhibition, % at 3 µM; 0.6% of 360,000 active; AID 602250;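 active = inhibition above a per-plate cutoff, the plate's mean sample inhibition plus 3 SD, cut at about 24% in these data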;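 note: 0% = DMSO plus EC80 ATP and 100% = DMSO alone without ATP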
# M1 ag parental = counter-screen for M1 agonists: effect in parental CHO-K1 cells | 0.48% of 360,000 active | Fluo-8 calcium fluorescence; scaled to maximal ATP response, vehicle zero | activation, % at 3 µM | AID 602248; in the data active = activation above about 15%;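 note: untransfected CHO-K1 host cells lacking M1 receptor as counterscreen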
# CHRM1 PAM = human CHRM1 positive allosteric modulation; P11229; CHO-K1 hM1, Fluo-8 calcium fluorescence, ACh EC20; 0% = ACh EC20, 100% = maximal ACh; activation, % at 3 µM; 0.088% of 360,000 active; in the data active = activation above about 19%, passing the limit was not always enough
# Target sequence (P11229 whole entry, looked up): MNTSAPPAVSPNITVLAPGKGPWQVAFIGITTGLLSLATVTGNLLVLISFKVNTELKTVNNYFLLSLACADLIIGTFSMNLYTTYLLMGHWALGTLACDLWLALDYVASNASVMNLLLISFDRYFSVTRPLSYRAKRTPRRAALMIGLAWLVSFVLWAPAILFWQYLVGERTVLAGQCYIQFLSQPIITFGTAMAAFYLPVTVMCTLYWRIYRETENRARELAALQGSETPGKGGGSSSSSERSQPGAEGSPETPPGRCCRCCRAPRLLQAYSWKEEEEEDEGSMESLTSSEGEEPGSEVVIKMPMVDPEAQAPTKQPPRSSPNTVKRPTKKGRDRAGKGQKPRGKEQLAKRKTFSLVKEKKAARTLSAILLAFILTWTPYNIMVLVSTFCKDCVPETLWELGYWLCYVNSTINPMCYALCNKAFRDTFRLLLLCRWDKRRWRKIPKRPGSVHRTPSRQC
# M1 ag = human M1 muscarinic receptor agonism | P11229 | CHO-K1 hM1, Fluo-8 calcium fluorescence, agonist mode; 0% DMSO, 100% acetylcholine EC100 | activation, % at 3 µM | 0.33% of 360,000 active;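 active = activation above the run's mean compound activation plus 3 SD, cut at about 16% in these data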;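 note: peak over basal fluorescence ratio within a 140 s kinetic read after compound addition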
# CHO-K1 Ca PAM = nonselective activator or artifact in parental CHO-K1 calcium assay; AID 602247; 0.02% of 360,000 active; ATP EC20, Fluo-8 calcium fluorescence; 0% at ATP EC20, 100% at ATP max; activation, % at 3 µM;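 active = activation above the run cutoff, the mean activation of all test compounds plus 3 SD, cut at about 40% in these data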;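 note: peak over basal fluorescence ratio in a 140 s read after ATP addition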
# M1 antag = antagonists of human M1 muscarinic receptor; CHO-K1 hM1, Fluo-8 calcium fluorescence, ACh EC80 antagonist; inhibition, % at 3 µM; 1.3% of 360,000 active; P11229;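 active = percent inhibition above its own plate's cutoff, namely the mean of that plate's compound wells plus 3 SD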;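 note: peak over basal fluorescence ratio during 140 s after agonist addition; 0% = ACh EC80 plus DMSO and 100% = DMSO alone without agonist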
# * marks the source's active call; other numbers are inactive results; . = no result shown. Most compounds without a hit are left out; they make up all but 2.3% or so of the library.
SMILES,CHO-K1 Ca antag,M1 ag parental,CHRM1 PAM,M1 ag,CHO-K1 Ca PAM,M1 antag
Cc1ccc(CN2C(=O)c3ccccc3C2c2nnnn2-c2c(C)cccc2C)cc1 (configuration not stated),-16,0,.,.,-2,.
CNC(=S)N1N=C(c2ccc(OC)cc2)CC1c1ccccc1Cl (configuration not stated),-6,1,-22,-8,-7,34*
COc1ccc(CCNc2nc(-c3cccnc3)nc3ccccc23)cc1OC,23,7,-13,-8,-6,25*
O=[N+]([O-])c1ccccc1C=NN1CCCCCC1,-2,0,-6,-2,-11,0
CN1CCN(CCCNC(=O)c2cc3c(=O)n(C)c4ccccc4c3s2)CC1,29*,0,-14,-8,-7,20
CN(CC(=O)NCc1ccco1)C(=O)C1CC(=O)N(c2ccc3c(c2)OCCO3)C1 (configuration not stated),-17,0,28*,2,10,-21
O=C(CSc1ccc2nnc(-c3ccccc3)n2n1)NCc1ccc2c(c1)OCO2,-12,0,5,1,15,-14
C[N+]1(CC(=O)OCCCc2ccccc2)CCCCC1,-12,1,-11,-8,4,19
CC1Sc2ccc(S(=O)(=O)N3CCC(C(=O)Nc4ccc(Cl)cc4)CC3)cc2NC1=O (configuration not stated),31*,9,-14,-1,-20,45*
CC(C)C(Cl)=NOC(=O)Nc1ccc(S(N)(=O)=O)cc1,-9,0,3,-2,7,-12
O=[N+]([O-])c1ccc(/C=C/C2=NN(c3ccccc3)C(c3ccco3)C2)cc1 (configuration not stated),33*,20*,-13,19*,-14,25*
O=C(NCCO)N1c2ccccc2Sc2ccccc21,-2,1,8,-5,10,-10
Cc1ccc(C(=O)N/C(=C\c2ccco2)C(=O)NCCN2CCCCC2)cc1C,-2,0,6,-6,-9,-3
COc1ccc(Nc2ncnc3ccccc23)cc1,-14,1,9,-2,14,-12
CCN1CCN(c2ccc(NC(=O)CCc3c(C)nc4c(-c5ccc(F)cc5)c(C)nn4c3C)cc2)CC1,-8,1,-26,-9,26,34*
COc1cc(Cl)ccc1OCc1cc(C(=O)N2CCN(C)C(=O)[C@@H]2C)no1,-10,1,3,-1,0,-8
CC[N+](CC)(CC#Cc1ccccc1)CC(=O)c1ccc(Cl)cc1,-6,1,-25,-12,4,35*
O=P(O)(CCc1ccccc1)CN1CCCCC1,6,0,-2,-4,16,4
CCOC(=O)C1CCCN(C/C=C/c2ccccc2)C1 (configuration not stated),4,0,-27,-11,-16,56*
O=C(c1ccc2c(=O)n3c(nc2c1)CCCCC3)N1CCN(c2cccc(Cl)c2)CC1,-10,2,-27,-13,15,32*
COc1ccc(NC(=O)Nc2cccc(C(F)(F)F)c2)cn1,26*,9,-3,-1,-4,13
CCCNC(=O)c1ccc(N2CCC3(CC2)CC(c2ccccc2)=NO3)c(NC(=O)c2ccccc2)c1,-3,2,-22,-8,9,32*
Cn1nc(CC(=O)NCc2ccc(C(F)(F)F)cc2)c2ccccc2c1=O,4,8,-3,5,1,10
CCCCn1cc(C(=O)c2cc(Br)ccc2O)cc(C#N)c1=O,24*,8,-10,3,2,25
Oc1ccc(C[C@@H]2CNCCN2CCc2cc(C(F)(F)F)cc(C(F)(F)F)c2)cc1,-6,2,25*,-1,7,-6
Nc1nc(N)c2ncn(C3C=CC(CO)C3)c2n1 (configuration not stated),-2,0,6,-2,4,-4
